Unmarked numbers belong to inactive results. Inconclusive results are not listed. Calls of active or inactive are those of the source. Unless noted, calls come from the whole dose curve; as a rule, active = well fitted curve in either direction with a large enough effect (not every such curve was filed as active); inconclusive = small, poorly fitted or top-dose-only effect, or another doubt; inactive = flat fitted curve, though single readings scatter. A value given as a limit tells only on which side of the number the result lay.

Test [1] addresses Lysosomal acid glucosylceramidase (Homo sapiens) (UniProt P04062). Nature of the test: Glucocerebrosidase-p2 (AID 348; in the data active = potency below about 10 µM; note: potency is the fitted concentration of half-maximal effect). To be noted: purified GBA, blue fluorogenic substrate, 40 min. In short, it runs like this: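 Normal human glucocerebrosidase (0.2 nM) with blue fluorogenic substrate (80 uM final) in citrate/phosphate pH 5.9 with 10mM sodium taurocholate, 0.01% tween-20; 40 min RT, NaOH/glycine stop; fluorescence Ex 365/Em 440; AC50 from a titration from 0.6 nM upwards.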

A short description of test [2]: NFAT Signaling Pathway (AID 444).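 Note: carbachol stimulus at about its EC50 of 1 µM final; % is set by controls: 0 for no effect and ±100 for the full control effect.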 The conditions noted are these: Jurkat NFAT-bla M1, carbachol, beta-lactamase ratio, 5 h; at 7.69 µM (top of the series) unless noted. Summed up: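 Jurkat cells with NFAT-driven β-lactamase reporter and co-expressed M1 receptor, stimulated with carbachol (final 1 uM, ~EC50), compound titration, 5 h at 37 °C. CCF4 loaded 1 h at RT; 460/530 nm ratio gave %activity and AC50.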

The nature of test [3]: Stat Signaling Pathway (AID 446).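 Note: ME-180 cervical cancer cells given 40 pM IL-6 alongside compound; SIE-controlled beta-lactamase reporter measured as 460/530 nm FRET emission ratio; % is set by controls: 0 for no effect and ±100 for the full control effect.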 To be noted: ME-180 SIE beta-lactamase reporter, IL-6 stimulated, 5 h; at 7.69 µM (top of the series) unless noted. In short, it runs like this:
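FRET read-out (405 nm excitation, 460/530 nm emission) of a beta-lactamase reporter under a STAT-inducible element in ME-180 cervical carcinoma cells. Cells with compound receive 40 pM IL-6 for 5 h. Values are normalised to AC90 stimulation and AC90 JAK-inhibitor controls.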

The target in test [4] is Glucocorticoid receptor (Homo sapiens) (UniProt P04150). Nature of the test: GR-GFP Redistribution (AID 450;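 active = compounds whose dose series gives a full or clear partial fitted curve of increased nuclear translocation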; note: potency is the fitted concentration of half-maximal effect). The conditions noted are these: U2OS GR-GFP nuclear translocation, laser cytometry, 2 h.
Glucocorticoid receptor (Homo sapiens), sequence (P04150 whole entry, looked up): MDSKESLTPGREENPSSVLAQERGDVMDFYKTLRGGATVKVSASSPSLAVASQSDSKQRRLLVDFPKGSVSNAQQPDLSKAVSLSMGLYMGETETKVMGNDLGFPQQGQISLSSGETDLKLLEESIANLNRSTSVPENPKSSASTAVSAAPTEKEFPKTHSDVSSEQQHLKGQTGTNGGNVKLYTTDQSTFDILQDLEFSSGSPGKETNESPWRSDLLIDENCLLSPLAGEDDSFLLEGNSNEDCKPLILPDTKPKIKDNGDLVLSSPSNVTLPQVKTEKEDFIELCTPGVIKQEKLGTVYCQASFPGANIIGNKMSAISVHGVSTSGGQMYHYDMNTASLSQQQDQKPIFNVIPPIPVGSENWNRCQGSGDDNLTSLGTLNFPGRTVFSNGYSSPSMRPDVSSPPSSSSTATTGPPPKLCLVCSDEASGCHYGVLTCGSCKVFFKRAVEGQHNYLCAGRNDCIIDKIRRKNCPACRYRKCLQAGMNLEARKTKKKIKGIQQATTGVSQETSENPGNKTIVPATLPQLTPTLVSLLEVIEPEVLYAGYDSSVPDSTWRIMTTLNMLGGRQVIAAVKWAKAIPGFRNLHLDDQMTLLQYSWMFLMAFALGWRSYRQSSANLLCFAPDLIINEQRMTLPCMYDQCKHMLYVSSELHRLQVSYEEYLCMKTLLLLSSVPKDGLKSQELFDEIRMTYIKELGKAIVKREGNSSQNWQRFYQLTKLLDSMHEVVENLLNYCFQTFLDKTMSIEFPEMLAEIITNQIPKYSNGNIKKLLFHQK
Test [5] shares this target. Put plainly: GR-EFC Redistribution (AID 451; calls by dose curve; note: potency is the fitted concentration of half-maximal effect). To be noted: CHO-K1 GR-EFC translocation, beta-gal luminescence, 2 h. Summed up:
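CHO-K1 cells expressing nuclear EA and GR-ED fragments of b-gal; compounds titrated up to 46 uM final, 2 h at 37 C. GR nuclear translocation read as complemented b-gal luminescence after 1 h RT detection.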

The target of test [6] is 3',5'-cyclic-AMP phosphodiesterase 4B (Homo sapiens) (UniProt Q07343). Put plainly: qHTS Assay for Inhibitors of PDE-IV (AID 607; active = well fitted activation curve with a large enough effect in the main read-out, with a control signal flat, not every such curve was filed as active; note: % of control where 0% means no effect). To be noted: HEK293 ACTOne CNG channel cells, membrane potential fluorescence; series mostly up to 22.9 µM. Summed up:
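Cell-based read-out of cAMP via a modified cyclic nucleotide-gated channel and membrane potential dye (535/590 nm) in HEK293 cells expressing PDE4 endogenously. Compounds tested up to 22.9 uM final; 100 uM RO 20-1724 reference.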

Test [7] concerns the target Mitogen-activated protein kinase 10 (Mus musculus) (UniProt Q61831). Nature of the test: JNK3 AlphaScreen Assay (AID 530).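 Note: kinase came from lysate of stimulated human HepG2 cells; signal reports phosphorylation of biotinylated GST-cJun 1-79 at Ser73 with 10 µM ATP; % is set by controls: 0 for no effect and ±100 for the full control effect.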 The conditions noted are these: JNK3 lysate, c-Jun phosphorylation; series mostly up to 11.4 µM. Summed up: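 HepG2 lysate (IL-1b/TNFa pre-activated) + biotin-GST-cJun 1-79 + anti-pSer73 cJun; cpd titration, 15 min RT; ATP 10 uM start; Tris pH 7.6, MgCl2, DTT, vanadate; beads in EDTA buffer; AlphaScreen.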
Background: In Alpha technology, singlet oxygen from a donor bead excites a nearby acceptor bead.

The nature of test [8]: qHTS Assay for Identification of Small Molecule Agonists for Hypoxia Response Element Signaling Pathway (AID 914; active = well fitted activation curve with a large enough effect in the signal ratio, with a control signal flat, not every such curve was filed as active; the % refers to the signal ratio; note: potency is the fitted concentration of half-maximal effect). The conditions noted are these: ME-180 (cervical carcinoma) HRE-bla reporter, beta-lactamase ratio, CoCl2, 17 h; activation: stronger effect = higher value. In short, it runs like this: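 Cells were plated overnight, pin-dosed with compound in a titration series, co-stimulated with EC50 CoCl2 and incubated 17 hours at 37 degrees Celsius. CCF4 substrate was then loaded, and AC50 values came from the 460nm/530nm ratio.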
In general terms: qHTS replaces the single test concentration by a dilution series.

In test [9] the target is Cytochrome P450 1A2 (Homo sapiens) (UniProt P05177). Nature of the test: p450-cyp1a2 (AID 410; calls by dose curve; note: potency is the fitted concentration of half-maximal effect). To be noted: recombinant CYP1A2, luciferin-ME demethylation, luminescence; series mostly up to 11.4 µM. Summed up:
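20nM CYP1A2, 100uM Luciferin-ME (=Km), 100mM KPO4; cpd 10 min RT; +NADPH regen, 60 min RT; stop/detect 20 min; luminescence. Normalized to furafylline 57 uM = full inhibition.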

For test [10], the target named is Cytochrome P450 2C19 (Homo sapiens) (UniProt P33261). Nature of the test: qHTS Assay for Inhibitors and Substrates of Cytochrome P450 2C19 (AID 899; active = well fitted curve in the direction sought with a large enough effect; an effect the other way counts as inactive or inconclusive; note: potency is the fitted concentration of half-maximal effect; nearly all actives have a fitted effect of over 60% in size). The conditions noted are these: recombinant CYP2C19, luciferin-H EGE luminescence; series mostly up to 11.4 µM. In short, it runs like this: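 Signal comes from luciferase acting on luciferin released by CYP2C19-mediated hydroxylation of Luciferin-H EGE, 10uM (KM). Assay mix: 5nM enzyme, 50mM KPO4; 60 min at 37C with NADPH regeneration. Data normalized against 57uM ketoconazole.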
Cytochrome P450 2C19 (Homo sapiens), sequence (P33261 whole entry, looked up): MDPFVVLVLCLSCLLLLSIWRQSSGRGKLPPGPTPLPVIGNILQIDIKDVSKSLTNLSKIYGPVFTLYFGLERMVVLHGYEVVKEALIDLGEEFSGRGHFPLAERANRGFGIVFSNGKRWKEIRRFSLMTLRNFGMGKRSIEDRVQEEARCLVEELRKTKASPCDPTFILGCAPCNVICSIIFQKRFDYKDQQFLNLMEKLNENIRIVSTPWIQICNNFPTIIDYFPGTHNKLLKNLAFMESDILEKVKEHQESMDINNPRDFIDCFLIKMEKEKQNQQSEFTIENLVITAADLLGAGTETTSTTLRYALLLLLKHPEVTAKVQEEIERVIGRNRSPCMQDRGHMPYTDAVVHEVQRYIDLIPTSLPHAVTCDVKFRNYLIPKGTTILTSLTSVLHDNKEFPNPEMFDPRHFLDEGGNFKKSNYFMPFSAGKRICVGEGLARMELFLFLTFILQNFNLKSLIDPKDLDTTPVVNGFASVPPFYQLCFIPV

The target in test [11] is Cytochrome P450 3A4 (Homo sapiens) (UniProt P08684). Nature of the test: qHTS Assay for Activators of Cytochrome P450 3A4 (AID 885; active = well fitted curve in the direction sought with a large enough effect; an effect the other way counts as inactive or inconclusive; note: nearly all actives have a fitted effect of over 65% in size). The conditions noted are these: recombinant CYP3A4, Luciferin-PPXE luminescence, 60 min; series mostly up to 11.4 µM. Summed up: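 Luminescent readout of luciferin formed from 25 uM Luciferin-PPXE (KM level) by 20 nM CYP3A4 in 200 mM KPO4, with 60 min NADPH-driven reaction at room temperature after 10 min compound exposure. Ketoconazole (57 uM) defined 100% inhibition.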
Cytochrome P450 3A4 (Homo sapiens), sequence (P08684 whole entry, looked up): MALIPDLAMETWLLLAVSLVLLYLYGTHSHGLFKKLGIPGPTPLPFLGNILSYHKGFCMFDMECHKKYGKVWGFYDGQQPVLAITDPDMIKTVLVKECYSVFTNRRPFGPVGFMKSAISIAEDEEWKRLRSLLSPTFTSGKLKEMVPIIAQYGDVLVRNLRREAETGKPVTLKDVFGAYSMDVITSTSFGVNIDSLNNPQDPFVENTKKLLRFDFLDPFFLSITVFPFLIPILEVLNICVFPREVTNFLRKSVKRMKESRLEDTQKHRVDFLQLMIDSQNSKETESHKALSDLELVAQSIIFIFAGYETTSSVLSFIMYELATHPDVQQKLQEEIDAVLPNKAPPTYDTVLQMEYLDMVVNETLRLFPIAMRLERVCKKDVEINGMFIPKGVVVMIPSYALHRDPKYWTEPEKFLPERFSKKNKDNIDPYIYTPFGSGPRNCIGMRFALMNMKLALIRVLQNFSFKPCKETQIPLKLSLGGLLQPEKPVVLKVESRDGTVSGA

3',5'-cyclic-AMP phosphodiesterase 4B (Homo sapiens), sequence (Q07343 whole entry, looked up): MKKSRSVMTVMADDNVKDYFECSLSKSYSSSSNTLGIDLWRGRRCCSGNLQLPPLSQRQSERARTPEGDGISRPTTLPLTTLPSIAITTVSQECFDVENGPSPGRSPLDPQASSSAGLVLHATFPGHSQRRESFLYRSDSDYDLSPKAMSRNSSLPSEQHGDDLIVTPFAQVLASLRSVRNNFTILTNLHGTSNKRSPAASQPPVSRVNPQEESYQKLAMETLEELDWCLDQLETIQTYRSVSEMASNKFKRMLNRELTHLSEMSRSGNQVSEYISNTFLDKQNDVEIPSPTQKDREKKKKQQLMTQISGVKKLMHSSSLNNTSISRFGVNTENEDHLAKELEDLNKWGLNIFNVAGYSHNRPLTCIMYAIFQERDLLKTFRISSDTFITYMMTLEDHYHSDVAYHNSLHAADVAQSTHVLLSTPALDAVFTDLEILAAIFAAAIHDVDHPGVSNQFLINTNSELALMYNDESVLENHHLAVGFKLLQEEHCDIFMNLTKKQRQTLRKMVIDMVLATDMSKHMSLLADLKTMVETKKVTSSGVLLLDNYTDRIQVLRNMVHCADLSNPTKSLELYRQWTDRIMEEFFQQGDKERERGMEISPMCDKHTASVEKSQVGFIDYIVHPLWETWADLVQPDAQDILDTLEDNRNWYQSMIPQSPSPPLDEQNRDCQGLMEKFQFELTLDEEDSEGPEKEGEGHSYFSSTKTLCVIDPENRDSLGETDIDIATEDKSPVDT
Lysosomal acid glucosylceramidase (Homo sapiens), sequence (P04062 whole entry, looked up): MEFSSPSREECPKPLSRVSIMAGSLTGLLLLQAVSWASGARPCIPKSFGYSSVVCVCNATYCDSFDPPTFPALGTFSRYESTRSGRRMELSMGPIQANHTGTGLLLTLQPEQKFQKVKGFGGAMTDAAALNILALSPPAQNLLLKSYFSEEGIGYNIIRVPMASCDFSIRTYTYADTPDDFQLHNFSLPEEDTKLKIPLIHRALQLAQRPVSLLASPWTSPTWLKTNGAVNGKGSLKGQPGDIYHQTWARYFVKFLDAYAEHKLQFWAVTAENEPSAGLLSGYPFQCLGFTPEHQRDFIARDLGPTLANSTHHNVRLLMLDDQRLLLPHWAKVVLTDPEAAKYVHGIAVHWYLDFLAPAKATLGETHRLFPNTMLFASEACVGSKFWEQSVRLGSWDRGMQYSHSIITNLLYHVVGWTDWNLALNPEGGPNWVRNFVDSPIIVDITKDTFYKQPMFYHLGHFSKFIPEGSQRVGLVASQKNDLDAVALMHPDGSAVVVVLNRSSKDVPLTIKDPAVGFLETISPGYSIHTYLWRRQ
Cytochrome P450 1A2 (Homo sapiens), sequence (P05177 whole entry, looked up): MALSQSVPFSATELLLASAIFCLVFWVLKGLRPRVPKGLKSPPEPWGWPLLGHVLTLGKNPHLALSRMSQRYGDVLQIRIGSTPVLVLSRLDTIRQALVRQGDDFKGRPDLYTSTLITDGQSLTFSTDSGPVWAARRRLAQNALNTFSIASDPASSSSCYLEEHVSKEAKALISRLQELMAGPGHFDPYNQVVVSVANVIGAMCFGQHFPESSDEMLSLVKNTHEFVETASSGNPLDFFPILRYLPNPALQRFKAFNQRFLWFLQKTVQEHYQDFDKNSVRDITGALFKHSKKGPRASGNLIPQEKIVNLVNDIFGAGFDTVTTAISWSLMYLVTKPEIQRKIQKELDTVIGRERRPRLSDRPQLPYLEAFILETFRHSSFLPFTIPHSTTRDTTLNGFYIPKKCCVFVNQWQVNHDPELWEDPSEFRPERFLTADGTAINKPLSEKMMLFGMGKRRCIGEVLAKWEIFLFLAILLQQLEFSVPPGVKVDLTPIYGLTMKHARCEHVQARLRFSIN

As for `O=c1c(-c2ccc(F)cc2)nc2cnc(Oc3ccccc3)nc2n1C[C@H]1CCCO1`, the Potency in test [1] was over 11.4 µM; in test [4] it was over 9.22 µM; in [5], over 46 µM. Also, the activity change, negative = inhibition in test [2] was -2.24%. In addition, the activity, negative = inhibition in test [3] was -12.2%. Besides, in test [6], the Potency result was “inactive”.
Take `COc1cccc(Nc2ncc3nc(-c4ccccc4)c(=O)n(C4CC4)c3n2)c1`: the Potency in [1] was over 11.4 µM; in test [4], over 9.22 µM; in test [5] it was over 46 µM; in test [8] it was 3.16 µM (active). For the same compound, in test [2], the activity change, negative = inhibition was -5.16%. In addition, in [3], the activity, negative = inhibition is 28.4%. In addition, the Potency entry in test [7] and in test [6] was “inactive” each time.
`C=C(C)CNCCN`: the figures for the Potency in test [1], in [4] and in [5] were over 11.4 µM, over 46 µM and over 9.22 µM, respectively. Further, the activity change, negative = inhibition in [2] is 17.5%. In addition, in test [3], the activity, negative = inhibition is 8.28%. For the same compound, the Potency entry in [7] and in [6] was “inactive” each time.
For `Cc1c(O)c(Br)c(C)c(O)c1Br` (tested in a mixture with another compound), the figures for the Potency in test [1], in test [4] and in test [5] were over 11.4 µM, over 46 µM and over 9.22 µM, respectively. Further, the activity change, negative = inhibition in test [2] is -77.8% (active). The Potency result in test [7] and in test [6] was “inactive” in each case.
Consider `Oc1c(Cl)cc(C(c2cc(Cl)c(O)c(Cl)c2)C(c2cc(Cl)c(O)c(Cl)c2)c2cc(Cl)c(O)c(Cl)c2)cc1Cl`, for which the Potency is 5.75 µM (active) in [1]; 0.794 µM (active) in [9]; over 46 µM in [4]; over 9.22 µM in test [5]; 2.51 µM (active) in [10]. The Potency result in test [7] and in [6] was “inactive” in each case.
Regarding `CN1CCN(c2ncc3nc(-c4ccc(Cl)cc4)c(=O)n(C4CC4)c3n2)CC1`, the Potency in test [1] is over 11.4 µM; in [9], 15.8 µM (active); in test [4], over 9.22 µM; in [5], over 46 µM; in [8] it was 3.16 µM (active). Also, the Potency result in [7] and in test [6] was “inactive” throughout.
In the case of `O=C(O)c1[nH]c(=O)[nH]c(=O)c1CN1CCCCC1`, the Potency was over 11.4 µM in test [1], over 46 µM in [4] and over 9.22 µM in test [5]. Moreover, the activity change, negative = inhibition in test [2] is 9.91%. For the same compound, the activity, negative = inhibition in test [3] was -5.07%. Moreover, the Potency entry in test [7] and in test [6] was “inactive” in each case.
With `CCc1ccc2c(c1)N(C[C@H](C)CN(C)C)c1ccccc1S2`, the Potency in [1] was over 11.4 µM; in [4] it was over 46 µM; in test [5], over 9.22 µM. Further, the activity, negative = inhibition in test [3] is 3.53%. The Potency entry in test [7] and in [6] was “inactive” in each case.
`O=[N+]([O-])c1ccc(S(=O)(=O)Cc2ccccc2)c([N+](=O)[O-])c1`: the Potency in test [1] is over 11.4 µM; in test [5], over 9.22 µM. Besides, the activity change, negative = inhibition in test [2] is -88.3% (active). The Potency entry in test [7] was “inactive”.
Take `NNC(=O)CCSc1ccccc1`: the Potency in test [1] is over 11.4 µM; in test [4] it was over 46 µM; in [5] it was over 9.22 µM; in test [10] it was 3.98 µM (active). Moreover, the activity change, negative = inhibition in [2] is 10.9%. For the same compound, in test [3], the activity, negative = inhibition was -4.96%. Also, the Potency result in test [7], in test [6] and in test [11] was “inactive” each time.

Values taken from PubChem BioAssay (NCATS).
